From ChEMBL document CHEMBL1201862, “PubChem BioAssay data set” (2004)
About 3,400 (6.1%) of roughly 56,000 sequences were called active. No stated cut-off is given here; in the data, active = GI50 up to about 1.1 µM and inactive = higher. These entries were drawn from the full list. Potency and affinity values are given separately.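 Step 1: Grow cells in 96-well plates. Step 2: Expose to compound for 48 hours at 5 concentrations. Step 3: Interpolate endpoints linearly; if unreached, use highest concentration. GI50 marks 50% less growth.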

System: HOP-62
Assay: NCI tumour cell line growth inhibition, 48 h

Substance | GI50
cis-Bis[[(trimethylsilyl)methyl]amino]tetrachloroplatinum(IV), CHEMBL2146191 | 20.6 µM
[Bis(aminomethyl)diethylsilane]tetrachloroplatinum(IV), CHEMBL2146203 | 1.7 µM
mu-(1,7-nanodiamine-N,N')bis-(cis-aminedichloroplatimum (II)), CHEMBL2146215 | 7.64 µM
CISPLATIN, CHEMBL11359 | 1.82 µM
[Bis(aminomethyl)dimethylsilane]tetrachloroplatinum(IV), CHEMBL2146190 | 6.61 µM
[Bis(aminomethyl)tetramethylenesilane]tetrachloropaltinum(IV), CHEMBL2146189 | 6.32 µM
[Bis(aminomethyl)dimethylsilane]dichloroplatinum (II), CHEMBL2146201 | 35.3 µM
[Bis(aminomethyl)tetramethylenesilane]dichloropaltinum(II), CHEMBL2146205 | 39.7 µM
[Bis(aminomethyl)ethylmethylsilane]tetrachloroplatinum(IV), CHEMBL2146192 | 4.91 µM
[Bis(aminomethyl)pentamethylenesilane]tetrachloropaltinum(IV), CHEMBL2146204 | 1.55 µM
[Bis(aminomethyl)pentamethylenesilane]dichloropaltinum(II), CHEMBL2146202 | 2.33 µM
